# Screening data: PubChem, National Center for Advancing Translational Sciences (NCATS)
# aSyn yeast inh – inhibitors of alpha-synuclein toxicity in yeast | Potency, µM (doses to about 46.1 µM), for the others: at the top dose growth rescue (activation), most hits filed as activators | Yeast expressing alpha-synuclein, growth rescue, BacTiter-Glo, 24 h | actives 0.14% (n = 370,000) | AID 652106; further: % of control where 0% means no effect; nearly all actives have a fitted effect of over 65% in size
#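 Galactose-induced alpha-syn yeast (OD600=0.02, raffinose-pregrown) + pinned cpd, 24 hr, 30 deg C; growth by BacTiter-Glo luminescence. Growth restoration scores as activation.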
# TDP-43 yeast inh – rescues yeast growth from TDP-43 toxicity | TDP-43 expressing yeast growth rescue, BacTiter-Glo, 24 h | Potency, µM (titrated, usually from 46.1 µM), for the others: top-dose growth rescue (activation), usual class: activators | actives 1.8% (n = 410,000); further: % of control where 0% means no effect; nearly all actives have a fitted effect of over 50% in size
#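 Galactose-induced TDP-43 yeast, OD600=0.02, compound pinned; 24 hr, 30 deg C; BacTiter-Glo luminescence for growth. Inhibitors of TDP-43 toxicity read as activators.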
# Rango complex inh – Rango-importin beta binding inhibition; actives 0.031% (n = 340,000); Potency, µM (top dose mostly 92.2 µM), inactives show top-dose inhibition of complex formation; Q14974; Rango CFP/YFP FRET sensor + importin beta, 45 min; calls by dose curve;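 further: 0% = DMSO wells and 100% = buffer wells lacking importin beta; nearly all actives have a fitted effect of over 15% in size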
# Target sequence (Q14974 whole entry, looked up): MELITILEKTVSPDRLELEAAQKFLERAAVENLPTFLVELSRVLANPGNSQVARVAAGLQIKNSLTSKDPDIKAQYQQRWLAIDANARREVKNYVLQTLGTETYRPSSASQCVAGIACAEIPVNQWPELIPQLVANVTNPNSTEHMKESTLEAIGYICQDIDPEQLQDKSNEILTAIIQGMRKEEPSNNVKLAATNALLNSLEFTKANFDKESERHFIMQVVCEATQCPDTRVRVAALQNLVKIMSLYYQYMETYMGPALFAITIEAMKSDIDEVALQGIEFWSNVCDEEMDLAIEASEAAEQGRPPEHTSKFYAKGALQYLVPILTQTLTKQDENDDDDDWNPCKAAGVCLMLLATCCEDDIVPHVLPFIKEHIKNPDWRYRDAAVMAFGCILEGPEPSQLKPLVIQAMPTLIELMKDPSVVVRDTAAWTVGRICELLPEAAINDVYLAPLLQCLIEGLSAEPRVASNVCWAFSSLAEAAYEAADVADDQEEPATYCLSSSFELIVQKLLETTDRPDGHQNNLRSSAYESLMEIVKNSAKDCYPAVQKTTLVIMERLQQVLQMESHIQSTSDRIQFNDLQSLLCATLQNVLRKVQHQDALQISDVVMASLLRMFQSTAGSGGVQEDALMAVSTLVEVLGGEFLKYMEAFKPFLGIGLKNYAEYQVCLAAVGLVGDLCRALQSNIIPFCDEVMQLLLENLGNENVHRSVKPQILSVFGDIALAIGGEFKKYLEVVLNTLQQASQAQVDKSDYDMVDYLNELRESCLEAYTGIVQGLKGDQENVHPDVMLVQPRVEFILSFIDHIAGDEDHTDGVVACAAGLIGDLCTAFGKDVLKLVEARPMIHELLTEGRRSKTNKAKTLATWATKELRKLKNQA
#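 FRET biosensor (snurportin 1 IBB flanked by EYFP and cerulean), 50 nM, with compound 5 min, then 0.125 microM importin beta in PBS, 1 mM DTT, 0.02% Tween-20, 0.1% BSA. CFP/YFP ratio read after 45 min at room temperature; pre-read flags interference.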
# Rango release inh – inhibitors of RanGTP-induced Rango-importin beta complex dissociation. AID 540253. Potency, µM (series often up to 46.1 µM), inactives show at the top dose activity change, negative = inhibition. actives 0.071% (n = 340,000). O95149+P62826. Biochemical FRET Rango-importin beta, RanGTP-induced dissociation; calls by dose curve; further: % of control where 0% means no effect; nearly all actives have a fitted effect of over 45% in size
#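 Compounds sat 5 min at room temperature with 0.1 uM Rango biosensor plus 0.25 uM importin beta, then FRET pre-read. RanGTP-RCC1 (0.6 uM Ran, 2mM GTP, 0.2 uM RCC1) added for 45 min, and the CFP/YFP post-read measured blocked complex dissociation.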
# Abeta rescue – restores growth of yeast expressing A-beta42 peptide | yeast expressing A-beta42, growth rescue, OD600, 48 h; response scale: 0% DMSO, 100% iron-clioquinol control | Potency, µM (doses to about 46.1 µM), actives largely listed as activators | actives 0.063% (n = 410,000) | AID 1347071; further: nearly all actives have a fitted effect of over 55% in size
#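 Growth rescue measured by 600 nm absorbance after 48 h yeast culture at 30 C with compound. Values normalized between DMSO and an equimolar ferric chloride plus clioquinol control.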
# ASM inhibitor – blocks human secretory acid sphingomyelinase. Potency, µM (highest dose often 57.5 µM), for the others: at the highest dose activity change, negative = inhibition, hits mostly inhibitors. placental ASM, HMU-PC fluorogenic substrate, 60 min. actives 0.006% (n = 340,000). P17405
#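 Human placenta-derived ASM enzyme was preincubated with compound for 10 minutes at room temperature, then given fluorogenic substrate HMU-PC0 (9 uM final) for 60 minutes at 37 °C; a pH 10 stop preceded fluorescence reading at Ex 386/Em 447 nm.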
# The depositor's hits bear a star; i = inactive; ? = inconclusive; / = no result given; [ ] = remark or other dose. Hits are enriched below; roughly 2% of the tested compounds scored in any of these assays. Unless noted, the call rests on the fitted dose curve; in most records, active means well fitted curve in the direction sought with a large enough effect; inconclusive means small, poorly fitted or top-dose-only effect, or another doubt; inactive means no such curve, though single readings can be large; an effect the other way counts as inactive or inconclusive. Potency means the concentration at half of the fitted maximal effect.
SMILES,aSyn yeast inh,TDP-43 yeast inh,Rango complex inh,Rango release inh,Abeta rescue,ASM inhibitor
O=C(CSc1nc(-c2cccc(F)c2)[nH]c1-c1ccccc1)Nc1ccc2c(c1)OCCO2,/,?,/,/,i,/
Cc1ccc(CNCc2ccc3c(c2)n(C)c(=O)n3C)cc1,/,28%[9.22 µM],/,/,i,/
O=C(Nc1ccc(S(=O)(=O)Nc2nccs2)cc1)c1cnc(Cl)c(Cl)c1,-2%,12%,?,10µM*[inhibitor],i,-3%
COC(=O)C(C(=O)OC)=C(/C=C/C=C/N(C)C)N(C)C,6%,-18%,?,9.2µM*,i,-5%
O=C(c1ccc(N2CCN(C(=O)c3ccccc3Br)CC2)cc1)c1cccc(F)c1,19%,14µM*,?,-2%,i,-3%
CC1=Nc2ccccc2/C1=C/c1ccc(N(C)C)cc1,28%,/,/,/,/,/
CCNc1cc2n(c(=O)n1)CCc1cc(OC)c(OC)cc1-2,0%,-9%,3%,0%,i,42%
Cc1ccc(C(=O)Nc2ccc3c(c2)N(C)C(=O)c2ccccc2S3)cc1,/,?,/,/,i,/
CCN(Cc1nc(-c2ccc(OC)cc2)oc1C)S(=O)(=O)c1ccc(Cl)cc1,/,0%,/,/,i,/
CC(NC(=O)COC(=O)C1CCN(c2ccc(C(F)(F)F)cn2)CC1)c1ccccc1 (stereo not given),27%,-4%,/,/,i,/
Clc1cccc(NCc2nnc(SCc3ccccc3Cl)o2)c1,20µM*,13µM*,-7%,-7%,i,-8%
Cc1cc(C)c(S(=O)(=O)NCC2CCC(C(=O)NCCc3ccccc3)CC2)c(C)c1 (stereo not given),/,-1%,/,/,i,/
COc1cccc(CNC(=O)c2cc(-c3cccc(OC)c3)n[nH]2)c1,/,20µM*,/,/,i,/
CN1C(=O)c2ccccc2Sc2ccc(NC(=O)N3CCN(c4ccccc4)CC3)cc21,/,1%,/,/,i,/
Cc1ccc2c(c1)cc1c(=O)n(CC(=O)NC3CCCCC3)nc(C)n12,/,9%,/,/,i,/
Cc1ccc(NC(=O)COc2ccc(Cl)cc2Cl)cc1S(=O)(=O)N1CCOCC1,8%,14µM*,?,-8%,i,/
Cn1c(=O)c(-c2ccccc2)c(O)c2ccccc21,6%,20µM*,-3%,-4%,i,-4%
O=C(CC1N=C2c3ccccc3N=C(SCc3cccc(F)c3)N2C1=O)NCc1ccc2c(c1)OCO2 (stereo not given),/,8%,/,/,i,/
CC1CCN(C(=O)C(C)OC(=O)c2ccc(S(C)(=O)=O)c([N+](=O)[O-])c2)CC1 (stereo not given),-10%,/,/,/,/,/
CN1C(C(=O)N2CCc3ccccc3C2)=CC(c2ccc(F)cc2)=NS1(=O)=O,1%,13µM*,?,?,i,-1%
Cc1ccccc1Nc1c(-c2ccc(Br)cc2O)nc2sccn12,/,2%,/,/,i,/
O=C(COc1ccccc1)NCCc1csc(-c2ccc(Cl)cc2)n1,/,?,/,/,i,/
CCCCN(C)C(=O)CSc1nc2ccccc2nc1Cc1ccc(C)cc1,/,?,/,/,i,/
COc1cc(-c2coc3c(C(=O)NC4CCCCC4)cccc23)ccc1O,-15%,35µM*,/,/,i,/
O=S(=O)(NCCSCc1c(Cl)cccc1Cl)c1ccc2c(c1)OCCO2,6%,35µM*,-2%,22%,i,0%
SMILES,aSyn yeast inh,TDP-43 yeast inh,Rango complex inh,Rango release inh,Abeta rescue,ASM inhibitor
Cc1c2cnn(-c3ccccc3)c(=O)c2c(C)n1C(C)C(=O)Nc1ccccc1C(F)(F)F (stereo not given),/,4%,/,/,i,/
COc1cccc(-c2oc3ccc(C)cc3c(=O)c2O)c1,/,2%,/,/,i,/
CC(Cc1cccs1)NC(=O)Nc1ccccc1 (stereo not given),-10%,-9%,7%,-16%,i,3%
N#C/C(=C\c1ccc(F)c(Br)c1)C(=O)NC1CC1,?,?,-1%,4%,?,2%
O=C1c2ccccc2NC(c2ccc3c(c2)OCO3)N1Cc1ccco1 (stereo not given),6%,/,/,/,/,/
CCN1CCN(Cc2c(O)ccc3oc(C)c(C(=O)Nc4ccc(OC)cc4)c23)CC1,/,0%,/,/,i,/
CSc1ccc(S(=O)(=O)Nc2ccc(F)cc2)cc1,16%,13µM*,0%,-13%,i,0%
Cc1ccc(CSc2nc3c(c(=O)[nH]2)C(c2cccc(F)c2F)CC(=O)N3)cc1 (stereo not given),/,7%[9.22 µM],/,/,i,/
CC(O)(c1ccc(F)c(F)c1)c1nc(/C=C/c2ccccc2)cs1 (stereo not given),-59%,-78%,/,/,i,/
Cc1nc(C/C(=N\Nc2ccccc2)c2ccc(O)cc2O)cs1,1%,20µM*,0%,1%,i,?
COc1ccc(-c2nnc(SCc3csc(N)n3)n2C)cc1,-12%,-5%,-2%,0%,i,2%
Cn1ncc2c(Nc3ccc4ccccc4c3)ncnc21,-6%,10µM*,-4%,8%,i,-5%
O=C(N/N=C/c1cc(Br)ccc1O)c1ccccc1Cl,10µM*,14µM*,-1%,-35%,i,-6%
CC(=O)Nc1cccc(-c2csc(Nc3ccc(Cl)cn3)n2)c1,3%,22µM*,1%,?,i,-17%
COC(=O)c1ccc2nc(-c3ccc(C)cc3)c(Cc3cccc(Cl)c3)n2c1,4%,22µM*,/,/,i,/
COc1ccc(-c2nc3ccc(Br)cn3c2Cc2ccccc2)cc1OC,-1%,15%,/,/,i,/
Cc1[nH]n(-c2ccccc2)c(=O)c1/C=N/N1C(=O)c2cccc3cccc(c23)C1=O,?,18µM*,5%,-2%,?,-10%
CCOC(=O)c1ccc(NC(=O)/C(C#N)=C/c2ccc(OC)cc2)cc1,/,26%,/,/,i,/
CCOc1ccccc1NC(=O)CN1C(=O)CC(c2ccc(OC)c(OC)c2)Sc2ccccc21 (stereo not given),10%,?,/,/,i,/
O=C(c1ccc(F)cc1)c1ccc(CN2C(=O)c3ccccc3C2=O)o1,2%,13µM*,-2%,0%,i,-1%
Cc1nc2cccnc2n1-c1cccc(C(=O)N2CCN(c3cccc(Cl)c3)CC2)c1,/,7%,/,/,i,/
O=C(c1cc(-c2ccc(O)cc2)on1)N1CCN(c2ccccc2)CC1,10%,10µM*,?,-7%,i,-5%
